Assay in all cases: DAPPL (digital affinity profiling via proximity ligation, sequencing); 10 mM Tris-HCl pH 7.5, 50 mM NaCl, 1 mM DTT, 4% glycerol, room temperature, 30 min; GST-TFs on glutathione beads, 16-mer random dsDNA library, 0.1% formaldehyde crosslink after washing; high values mean tight binding
Conditions in all cases: protein: recombinant; tags: N-terminal GST; dsDNA, one strand shown

The target of one assay is T1, FLI1 (Homo sapiens, UniProt Q01543 1-452).
T1 sequence: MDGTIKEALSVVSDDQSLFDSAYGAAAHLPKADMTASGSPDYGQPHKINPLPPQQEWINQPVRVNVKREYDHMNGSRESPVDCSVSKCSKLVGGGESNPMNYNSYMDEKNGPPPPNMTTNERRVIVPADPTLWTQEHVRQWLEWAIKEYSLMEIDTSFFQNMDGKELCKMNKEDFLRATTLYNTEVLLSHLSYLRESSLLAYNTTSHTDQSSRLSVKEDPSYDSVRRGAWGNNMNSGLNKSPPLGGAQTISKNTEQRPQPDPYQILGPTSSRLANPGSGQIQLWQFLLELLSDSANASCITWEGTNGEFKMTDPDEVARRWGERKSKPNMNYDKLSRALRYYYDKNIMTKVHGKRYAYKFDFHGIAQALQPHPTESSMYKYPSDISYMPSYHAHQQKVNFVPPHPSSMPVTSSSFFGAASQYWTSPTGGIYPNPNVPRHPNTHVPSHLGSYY
The essentials: (§1)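 Pools of DNA-barcoded human transcription factors, expressed in yeast as GST fusions on glutathione beads and combined with a tag-only sample, were incubated with 200 nmole of a 16-mer random double-stranded DNA library. Incubation took 30 min at room temperature in Tris/NaCl/DTT/glycerol buffer and was followed by washing, 0.1% formaldehyde crosslinking, proximity ligation (BsaI/T4 ligase, 1 h, 37 °C), PCR amplification and sequencing on an Illumina NextSeq500. Binding signal is the ratio of a hexamer's read frequency for a factor to its frequency for the tag-only sample.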

The target of the next assay is T2, ELK1 (Homo sapiens, UniProt P19419 1-428).
T2 sequence: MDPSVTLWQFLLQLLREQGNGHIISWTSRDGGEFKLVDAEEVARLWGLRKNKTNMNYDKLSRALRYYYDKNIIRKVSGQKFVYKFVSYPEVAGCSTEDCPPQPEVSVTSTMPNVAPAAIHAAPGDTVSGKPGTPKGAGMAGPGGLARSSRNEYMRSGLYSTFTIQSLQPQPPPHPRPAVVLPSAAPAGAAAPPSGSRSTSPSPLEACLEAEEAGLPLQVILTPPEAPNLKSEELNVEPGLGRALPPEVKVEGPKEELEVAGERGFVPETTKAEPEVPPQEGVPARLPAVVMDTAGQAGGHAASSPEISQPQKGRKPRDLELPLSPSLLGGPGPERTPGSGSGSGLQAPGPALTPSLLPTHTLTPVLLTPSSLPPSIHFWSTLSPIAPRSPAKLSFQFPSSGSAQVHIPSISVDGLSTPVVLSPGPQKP
The essentials: as §1

The next assay has as its target T3, GABPA (Homo sapiens, UniProt Q06546 1-454).
T3 sequence: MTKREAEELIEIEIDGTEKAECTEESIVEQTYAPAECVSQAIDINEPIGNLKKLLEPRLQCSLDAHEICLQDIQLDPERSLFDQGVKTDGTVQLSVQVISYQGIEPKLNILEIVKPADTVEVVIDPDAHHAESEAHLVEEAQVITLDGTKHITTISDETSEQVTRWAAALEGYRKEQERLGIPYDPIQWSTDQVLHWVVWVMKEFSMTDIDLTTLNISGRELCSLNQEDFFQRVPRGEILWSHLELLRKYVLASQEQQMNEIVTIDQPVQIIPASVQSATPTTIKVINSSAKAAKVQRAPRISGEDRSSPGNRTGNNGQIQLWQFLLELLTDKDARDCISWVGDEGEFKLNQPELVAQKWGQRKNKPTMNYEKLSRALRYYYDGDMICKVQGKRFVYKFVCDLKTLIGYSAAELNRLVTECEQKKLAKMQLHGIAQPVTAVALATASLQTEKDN
The essentials: as §1

The next assay concerns the target T4, ERG (Homo sapiens, UniProt P11308 1-479).
T4 sequence: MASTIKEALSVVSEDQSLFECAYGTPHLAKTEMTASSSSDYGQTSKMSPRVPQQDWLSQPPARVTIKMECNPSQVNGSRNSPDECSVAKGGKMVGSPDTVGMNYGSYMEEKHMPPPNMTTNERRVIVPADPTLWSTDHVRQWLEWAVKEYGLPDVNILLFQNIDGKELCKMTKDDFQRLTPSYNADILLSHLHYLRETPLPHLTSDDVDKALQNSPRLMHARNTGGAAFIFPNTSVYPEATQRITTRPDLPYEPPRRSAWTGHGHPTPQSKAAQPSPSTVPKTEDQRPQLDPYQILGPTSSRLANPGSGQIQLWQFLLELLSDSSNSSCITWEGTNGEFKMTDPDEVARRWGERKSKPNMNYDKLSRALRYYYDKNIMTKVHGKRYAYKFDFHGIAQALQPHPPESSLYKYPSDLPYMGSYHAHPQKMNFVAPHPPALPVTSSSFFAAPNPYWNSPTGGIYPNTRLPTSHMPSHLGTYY
In outline:
as §1

The target of a further assay is ELF1 (Homo sapiens, UniProt P32519 1-619). In outline:
as §1

The target in another assay is T5, EHF (Homo sapiens, UniProt Q9NZC4 1-300).
T5 sequence: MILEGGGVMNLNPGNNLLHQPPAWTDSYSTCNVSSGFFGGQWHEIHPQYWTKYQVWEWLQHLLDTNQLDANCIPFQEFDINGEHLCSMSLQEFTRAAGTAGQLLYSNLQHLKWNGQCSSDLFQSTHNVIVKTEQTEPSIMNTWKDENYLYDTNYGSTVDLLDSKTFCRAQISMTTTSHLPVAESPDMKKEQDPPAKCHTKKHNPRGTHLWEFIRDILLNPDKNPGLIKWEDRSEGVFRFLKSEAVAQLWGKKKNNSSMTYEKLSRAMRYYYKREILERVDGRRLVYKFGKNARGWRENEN
The essentials:
as §1

The next assay addresses SPI1 (Homo sapiens, UniProt P17947 1-270). The essentials:
as §1

The next assay addresses SPIB (Homo sapiens, UniProt Q01892 1-262). In outline:
as §1

The target of the next assay is T6, FEV (Homo sapiens, UniProt Q99581 1-238).
T6 sequence: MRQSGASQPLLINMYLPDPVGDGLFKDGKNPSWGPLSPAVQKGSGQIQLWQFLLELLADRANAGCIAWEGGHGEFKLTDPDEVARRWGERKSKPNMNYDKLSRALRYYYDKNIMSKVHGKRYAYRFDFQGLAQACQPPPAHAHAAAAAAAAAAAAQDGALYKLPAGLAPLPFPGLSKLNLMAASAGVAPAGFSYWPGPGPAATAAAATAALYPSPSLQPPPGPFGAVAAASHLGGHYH
The essentials:
as §1

The next assay deals with ETV5 (Homo sapiens, UniProt P41161 1-510). The essentials:
as §1

The target of another assay is T7, SPIC (Homo sapiens, UniProt Q8N5J4 1-248).
T7 sequence: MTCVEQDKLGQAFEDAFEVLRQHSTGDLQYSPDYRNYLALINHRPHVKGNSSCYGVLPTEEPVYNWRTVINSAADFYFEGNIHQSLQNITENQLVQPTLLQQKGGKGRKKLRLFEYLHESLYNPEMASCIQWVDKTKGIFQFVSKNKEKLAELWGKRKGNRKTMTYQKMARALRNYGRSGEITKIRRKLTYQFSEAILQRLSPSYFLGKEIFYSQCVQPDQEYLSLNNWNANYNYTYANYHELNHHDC
In outline: as §1

For a further assay, the target named is ELF4 (Homo sapiens, UniProt Q99607 1-663). The essentials:
as §1

A further assay concerns the target ETV1 (Homo sapiens, UniProt P50549 1-477). The essentials:
as §1

For another assay, the target named is T8, ERF (Homo sapiens, UniProt P50548 1-548).
T8 sequence: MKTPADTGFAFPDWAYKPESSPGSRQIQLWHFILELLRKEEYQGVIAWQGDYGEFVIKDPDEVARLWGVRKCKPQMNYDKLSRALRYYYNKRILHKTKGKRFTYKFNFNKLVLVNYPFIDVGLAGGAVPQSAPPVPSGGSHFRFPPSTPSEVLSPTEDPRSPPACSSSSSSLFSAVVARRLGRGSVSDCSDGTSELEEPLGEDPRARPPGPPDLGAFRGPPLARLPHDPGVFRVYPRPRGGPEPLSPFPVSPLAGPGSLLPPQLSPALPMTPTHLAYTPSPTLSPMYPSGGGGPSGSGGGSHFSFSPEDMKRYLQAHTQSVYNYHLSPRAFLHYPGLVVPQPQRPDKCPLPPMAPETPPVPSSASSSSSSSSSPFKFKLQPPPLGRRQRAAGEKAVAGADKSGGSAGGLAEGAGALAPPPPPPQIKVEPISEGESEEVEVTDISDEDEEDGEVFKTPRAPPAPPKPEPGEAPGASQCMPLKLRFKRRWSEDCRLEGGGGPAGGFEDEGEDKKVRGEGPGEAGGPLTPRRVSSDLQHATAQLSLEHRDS
In outline: as §1

A further assay deals with T9, ETV3L (Homo sapiens, UniProt Q6ZN32 1-361).
T9 sequence: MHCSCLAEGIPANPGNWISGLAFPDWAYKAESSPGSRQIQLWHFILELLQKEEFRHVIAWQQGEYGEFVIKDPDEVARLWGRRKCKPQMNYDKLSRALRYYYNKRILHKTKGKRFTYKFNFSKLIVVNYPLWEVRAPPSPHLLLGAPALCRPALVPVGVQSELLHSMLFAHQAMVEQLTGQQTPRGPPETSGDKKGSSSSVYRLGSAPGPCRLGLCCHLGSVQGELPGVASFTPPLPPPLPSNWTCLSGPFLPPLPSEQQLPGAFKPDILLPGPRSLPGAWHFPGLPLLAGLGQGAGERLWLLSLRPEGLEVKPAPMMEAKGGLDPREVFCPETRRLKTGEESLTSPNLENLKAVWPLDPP
In outline: as §1

Another assay concerns the target T10, ETS2 (Homo sapiens, UniProt P15036 1-469).
T10 sequence: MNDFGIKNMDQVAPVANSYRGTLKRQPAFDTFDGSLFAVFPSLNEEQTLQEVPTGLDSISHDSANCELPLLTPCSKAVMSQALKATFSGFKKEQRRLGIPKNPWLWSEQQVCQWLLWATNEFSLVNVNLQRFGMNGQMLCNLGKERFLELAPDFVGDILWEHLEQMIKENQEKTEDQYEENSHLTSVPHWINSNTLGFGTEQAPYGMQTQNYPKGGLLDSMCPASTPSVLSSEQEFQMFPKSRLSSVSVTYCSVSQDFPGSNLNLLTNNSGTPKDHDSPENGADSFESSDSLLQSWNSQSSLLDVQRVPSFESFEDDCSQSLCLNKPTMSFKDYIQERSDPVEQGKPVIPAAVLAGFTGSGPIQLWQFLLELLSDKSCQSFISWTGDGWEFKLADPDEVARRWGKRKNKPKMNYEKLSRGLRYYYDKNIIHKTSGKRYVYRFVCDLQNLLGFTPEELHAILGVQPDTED
In outline: as §1

The next assay concerns the target T11, SPDEF (Homo sapiens, UniProt O95238 1-335).
T11 sequence: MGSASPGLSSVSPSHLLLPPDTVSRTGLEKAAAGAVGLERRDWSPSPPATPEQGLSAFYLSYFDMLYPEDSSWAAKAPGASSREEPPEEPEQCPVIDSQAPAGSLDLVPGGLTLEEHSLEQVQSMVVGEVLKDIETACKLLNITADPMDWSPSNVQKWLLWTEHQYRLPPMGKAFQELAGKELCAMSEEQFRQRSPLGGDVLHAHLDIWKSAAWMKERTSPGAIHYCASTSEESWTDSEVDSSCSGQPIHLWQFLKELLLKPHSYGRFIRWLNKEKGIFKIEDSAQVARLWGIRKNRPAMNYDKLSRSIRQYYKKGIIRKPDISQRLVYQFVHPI
In outline:
as §1

Another assay concerns the target T12, ELF5 (Homo sapiens, UniProt Q9UKW6-2 1-255).
T12 sequence: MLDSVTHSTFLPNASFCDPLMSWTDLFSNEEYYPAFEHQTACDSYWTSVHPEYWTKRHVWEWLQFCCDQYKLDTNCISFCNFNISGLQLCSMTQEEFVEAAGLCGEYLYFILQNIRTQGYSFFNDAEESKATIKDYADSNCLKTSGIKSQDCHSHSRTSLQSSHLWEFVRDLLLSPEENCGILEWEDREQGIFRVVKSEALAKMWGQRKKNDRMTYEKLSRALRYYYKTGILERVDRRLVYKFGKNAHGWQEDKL
In outline:
as §1

The next assay addresses T13, ETV3 (Homo sapiens, UniProt P41162-2 1-143).
T13 sequence: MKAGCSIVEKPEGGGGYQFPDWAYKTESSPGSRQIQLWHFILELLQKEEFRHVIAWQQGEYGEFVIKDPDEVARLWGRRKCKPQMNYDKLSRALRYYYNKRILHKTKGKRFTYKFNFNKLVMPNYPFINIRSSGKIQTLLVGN
The essentials:
as §1

For the next assay, the target named is ETV6 (Homo sapiens, UniProt P41212 1-452). The essentials: as §1

We go through 1 sequence from article PMC7862700, “An all-to-all approach to the identification of sequence-specific readers for epigenetic DNA modifications on cytosine”.

Chain of SPIB (Q01892 whole entry): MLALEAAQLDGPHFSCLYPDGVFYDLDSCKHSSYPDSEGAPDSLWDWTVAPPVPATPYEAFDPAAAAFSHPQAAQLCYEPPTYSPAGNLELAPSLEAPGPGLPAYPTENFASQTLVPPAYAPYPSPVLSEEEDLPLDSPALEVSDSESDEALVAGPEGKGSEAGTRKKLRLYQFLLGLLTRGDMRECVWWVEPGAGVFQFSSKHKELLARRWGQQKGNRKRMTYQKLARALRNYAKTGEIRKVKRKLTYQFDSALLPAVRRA
Chain of ELF4 (Q99607 whole entry): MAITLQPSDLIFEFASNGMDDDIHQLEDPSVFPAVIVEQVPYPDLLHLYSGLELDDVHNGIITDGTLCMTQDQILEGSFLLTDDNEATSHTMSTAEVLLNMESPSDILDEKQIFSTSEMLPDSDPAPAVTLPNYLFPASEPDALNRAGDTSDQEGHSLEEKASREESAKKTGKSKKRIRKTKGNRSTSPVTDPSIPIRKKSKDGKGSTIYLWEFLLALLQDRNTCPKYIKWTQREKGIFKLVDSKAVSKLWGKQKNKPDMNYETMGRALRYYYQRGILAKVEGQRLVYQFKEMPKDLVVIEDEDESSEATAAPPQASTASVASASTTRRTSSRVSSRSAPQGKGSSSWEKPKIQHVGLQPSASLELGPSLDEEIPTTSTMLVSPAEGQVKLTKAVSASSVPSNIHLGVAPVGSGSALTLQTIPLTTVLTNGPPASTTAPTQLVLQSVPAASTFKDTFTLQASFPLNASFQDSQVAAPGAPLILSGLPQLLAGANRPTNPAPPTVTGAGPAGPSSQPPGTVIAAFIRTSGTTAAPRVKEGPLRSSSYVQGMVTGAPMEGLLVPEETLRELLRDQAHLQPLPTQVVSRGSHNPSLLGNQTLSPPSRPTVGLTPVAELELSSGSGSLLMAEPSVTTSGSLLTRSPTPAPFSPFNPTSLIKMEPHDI
Chain of ETV6 (P41212 whole entry): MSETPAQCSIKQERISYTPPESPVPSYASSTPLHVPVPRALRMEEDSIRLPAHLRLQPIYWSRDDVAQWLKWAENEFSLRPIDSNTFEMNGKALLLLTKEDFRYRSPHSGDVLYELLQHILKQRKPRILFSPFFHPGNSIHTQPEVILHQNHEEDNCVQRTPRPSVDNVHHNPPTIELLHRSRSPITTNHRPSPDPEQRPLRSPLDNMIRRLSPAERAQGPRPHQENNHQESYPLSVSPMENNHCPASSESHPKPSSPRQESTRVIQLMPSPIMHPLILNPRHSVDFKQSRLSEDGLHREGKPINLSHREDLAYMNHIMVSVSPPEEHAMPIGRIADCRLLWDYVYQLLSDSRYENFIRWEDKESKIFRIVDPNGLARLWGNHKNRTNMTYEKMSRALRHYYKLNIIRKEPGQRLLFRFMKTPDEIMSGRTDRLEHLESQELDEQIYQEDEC
Chain of ELF1 (P32519 whole entry): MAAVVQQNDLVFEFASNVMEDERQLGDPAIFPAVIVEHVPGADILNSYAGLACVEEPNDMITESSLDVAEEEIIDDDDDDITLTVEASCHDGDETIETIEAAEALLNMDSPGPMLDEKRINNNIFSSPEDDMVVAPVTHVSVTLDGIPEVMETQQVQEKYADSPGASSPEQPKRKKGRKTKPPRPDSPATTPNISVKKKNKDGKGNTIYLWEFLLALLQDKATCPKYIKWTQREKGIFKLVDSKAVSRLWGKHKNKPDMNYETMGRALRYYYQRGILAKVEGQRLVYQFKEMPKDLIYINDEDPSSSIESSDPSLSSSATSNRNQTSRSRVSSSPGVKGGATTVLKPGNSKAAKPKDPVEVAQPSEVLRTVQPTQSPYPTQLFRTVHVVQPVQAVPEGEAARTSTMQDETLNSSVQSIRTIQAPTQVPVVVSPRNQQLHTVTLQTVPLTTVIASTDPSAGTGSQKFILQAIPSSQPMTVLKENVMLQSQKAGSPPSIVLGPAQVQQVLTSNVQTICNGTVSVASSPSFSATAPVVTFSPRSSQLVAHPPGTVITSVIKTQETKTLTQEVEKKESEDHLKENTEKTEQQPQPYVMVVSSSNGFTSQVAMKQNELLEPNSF
Chain of ETV5 (P41161 whole entry): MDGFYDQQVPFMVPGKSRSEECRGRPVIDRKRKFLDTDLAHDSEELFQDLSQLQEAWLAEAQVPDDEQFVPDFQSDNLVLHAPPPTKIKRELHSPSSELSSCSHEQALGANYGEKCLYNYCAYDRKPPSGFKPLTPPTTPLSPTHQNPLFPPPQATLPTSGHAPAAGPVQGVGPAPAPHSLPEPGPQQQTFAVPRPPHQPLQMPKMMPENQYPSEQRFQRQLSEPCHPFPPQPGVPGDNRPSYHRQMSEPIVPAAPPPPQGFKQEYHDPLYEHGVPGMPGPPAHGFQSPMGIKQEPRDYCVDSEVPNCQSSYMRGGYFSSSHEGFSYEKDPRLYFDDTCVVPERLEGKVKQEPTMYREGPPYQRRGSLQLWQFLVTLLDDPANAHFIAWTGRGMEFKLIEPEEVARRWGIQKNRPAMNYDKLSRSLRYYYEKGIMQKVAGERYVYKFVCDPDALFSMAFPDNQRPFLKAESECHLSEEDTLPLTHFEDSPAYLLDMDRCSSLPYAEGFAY
Chain of ETV1 (P50549 whole entry): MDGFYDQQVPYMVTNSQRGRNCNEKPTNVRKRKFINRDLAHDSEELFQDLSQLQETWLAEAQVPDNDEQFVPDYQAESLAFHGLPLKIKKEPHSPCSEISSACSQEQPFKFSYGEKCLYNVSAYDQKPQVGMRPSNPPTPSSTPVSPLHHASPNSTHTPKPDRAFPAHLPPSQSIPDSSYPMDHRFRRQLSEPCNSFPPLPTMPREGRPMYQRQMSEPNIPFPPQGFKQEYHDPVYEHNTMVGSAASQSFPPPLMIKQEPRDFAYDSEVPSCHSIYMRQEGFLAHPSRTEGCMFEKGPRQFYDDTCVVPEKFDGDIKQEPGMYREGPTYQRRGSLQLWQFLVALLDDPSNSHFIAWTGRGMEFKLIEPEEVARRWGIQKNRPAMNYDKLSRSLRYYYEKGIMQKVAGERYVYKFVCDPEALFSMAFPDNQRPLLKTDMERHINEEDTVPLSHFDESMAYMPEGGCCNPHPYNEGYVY

Take CCACCT: the binding signal in the assay with FLI1 was 1.16 fold enrichment (6-mer frequency, TF over GST control); in the assay with ELK1, 1.12 fold enrichment (6-mer frequency, TF over GST control); in the assay with GABPA, 1.1 fold enrichment (6-mer frequency, TF over GST control); in the assay with ERG it was 1.11 fold enrichment (6-mer frequency, TF over GST control); with ELF1, 1.15 fold enrichment (6-mer frequency, TF over GST control); with EHF it was 1.21 fold enrichment (6-mer frequency, TF over GST control). In addition, the binding signal with SPI1 is 1.11 fold enrichment (6-mer frequency, TF over GST control); with SPIB, 1.07 fold enrichment (6-mer frequency, TF over GST control); in the assay with FEV it was 1.17 fold enrichment (6-mer frequency, TF over GST control); with ETV5, 1.07 fold enrichment (6-mer frequency, TF over GST control); with SPIC, 1.19 fold enrichment (6-mer frequency, TF over GST control); with ELF4, 1.15 fold enrichment (6-mer frequency, TF over GST control). Moreover, the binding signal with ETV1 was 1.07 fold enrichment (6-mer frequency, TF over GST control); with ERF it was 1.13 fold enrichment (6-mer frequency, TF over GST control); with ETV3L it was 1.08 fold enrichment (6-mer frequency, TF over GST control); with ETS2, 1.1 fold enrichment (6-mer frequency, TF over GST control); with SPDEF it was 1.19 fold enrichment (6-mer frequency, TF over GST control); in the assay with ELF5, 1.09 fold enrichment (6-mer frequency, TF over GST control). Also, the binding signal with ETV3 is 1.08 fold enrichment (6-mer frequency, TF over GST control); with ETV6, 1.06 fold enrichment (6-mer frequency, TF over GST control).
